Shown are actives, neighbours in structure and some others; about 10% of the full set was active somewhere.
HPGD block = blocks human HPGD enzyme activity; Potency, µM, for inactives: top-dose activity change, negative = inhibition, actives largely listed as inhibitors; 150,000 tested, 4.3% active; purified HPGD, NADH fluorescence kinetic, PGE2 substrate; note: potency is the fitted concentration of half-maximal effect
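20 nM HPGD preincubated 15 min at room temperature with compound in 50 mM Tris-HCl pH 8, 0.01% Tween 20. Started with 1 mM NAD+ and 30 uM prostaglandin E2; NADH fluorescence (360/450 nm) read 5 times over 30-s intervals, last minus first.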
PNC assembly inh = perinucleolar compartment assembly inhibition | PC3M PTB-GFP, PNC prevalence imaging, 16 h; stronger effect = lower value | activity change (PNC), negative = inhibition, % at 10 µM | 140,000 tested, 3.1% active | AID 2417;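 active = readout at or below -70, meaning at least 70% loss of cells showing the perinucleolar compartment, a nuclear body marking cancer cells; inconclusive = readout between -30 and a set limit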;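 note: plate controls were DMSO wells for no effect and camptothecin positive control wells for full effect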
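Read-out is percentage of cells bearing a perinucleolar compartment, from automated 20x imaging of fixed, Hoechst-stained PC3M PTB-GFP cells. Cells were seeded 4 h, then exposed 16 h to compound (23 nl of library stock) in duplicate plates.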
Lamin A splicing = LMNA splicing modulation | 200,000 tested, 0.01% active | HeLa LMNA splicing GFP/RFP minigene ratio, 48 h | AID 1487 | Potency, µM (top dose mostly 46.1 µM), inactives show at the top dose ratio change, negative = inhibition, actives largely listed as inhibitors; active = well fitted inhibition curve with a large enough effect in the signal ratio, with a control signal flat, not every such curve was filed as active; inconclusive = small, poorly fitted or top-dose-only effect, or effect the other way, or a change in a side signal; the % refers to the signal ratio; note: potency is the fitted concentration of half-maximal effect
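S3 HeLa stable clones carrying a lamin A-EGFP splicing minigene plus DsRed2 were seeded at 600 cells/well in Opti-MEM with 2% FBS, pin-dosed and incubated 48 h at 37°C. Acumen cytometry (488 nm) gave the GFP/RFP total-intensity ratio.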
ALDH1A1 inh = inhibitors of human aldehyde dehydrogenase 1A1. P00352. Purified ALDH1A1, NADH fluorescence, propionaldehyde substrate. 220,000 tested, 7.3% active. Potency, µM (top dose mostly 75.3 µM), without a hit: top-dose activity, negative = inhibition, most hits filed as inhibitors;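 note: potency is the fitted concentration of half-maximal effect; plate controls were no enzyme wells and a reference inhibitor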
Target sequence (P00352 whole entry, looked up): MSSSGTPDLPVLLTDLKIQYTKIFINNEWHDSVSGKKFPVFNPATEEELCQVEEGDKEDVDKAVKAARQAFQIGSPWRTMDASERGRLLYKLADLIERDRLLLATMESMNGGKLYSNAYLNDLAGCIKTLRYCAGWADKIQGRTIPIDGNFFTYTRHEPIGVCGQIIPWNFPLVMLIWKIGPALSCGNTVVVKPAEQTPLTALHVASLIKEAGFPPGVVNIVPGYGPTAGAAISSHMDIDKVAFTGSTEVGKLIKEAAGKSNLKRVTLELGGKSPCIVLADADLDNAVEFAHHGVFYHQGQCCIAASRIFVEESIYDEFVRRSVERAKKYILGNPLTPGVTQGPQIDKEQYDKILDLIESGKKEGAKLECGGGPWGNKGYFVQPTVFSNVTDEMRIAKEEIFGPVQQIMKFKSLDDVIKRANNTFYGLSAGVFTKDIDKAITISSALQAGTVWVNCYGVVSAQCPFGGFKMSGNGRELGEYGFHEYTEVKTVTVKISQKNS
Luc counter = blocks Kinase-Glo luciferase, a counter-screen artifact | Kinase-Glo luciferase, ATP luminescence, 8 min | 200,000 tested, 0.28% active | AID 1379 | Potency, µM (highest dose often 38.3 µM), for the others: at the highest dose activity change, negative = inhibition, usual class: inhibitors | Q27757; active = well fitted inhibition curve with a large enough effect; inconclusive = small, poorly fitted or top-dose-only effect; note: potency is the fitted concentration of half-maximal effect; nearly all actives have a fitted effect of over 60% in size
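Compounds were added to a substrate mix at pH 7.2 (50 mM imidazole, 10 uM ATP, within the enzyme's linear range), followed by Kinase-Glo detection reagent; luminescence was measured after 8 minutes at ambient temperature.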
Starred values were filed as active, the others as inactive; ? = inconclusive; / = not tested or not shown; ! = not active in a repeat; [ ] = remark or other dose. Unless noted, calls come from the whole dose curve; as a rule, active = well fitted inhibition curve with a large enough effect (not every such curve was filed as active); inconclusive = small, poorly fitted or top-dose-only effect, or another doubt; inactive = no such curve, though single readings can be large or run the other way. Unless noted, % is set by controls: 0 for no effect and ±100 for the full control effect.

SMILES | HPGD block | PNC assembly inh | Lamin A splicing | ALDH1A1 inh | Luc counter
CC(C)C[C@H]1C(=O)N2CCCC2[C@]2(O)O[C@](NC(=O)[C@@H]3C=C4c5cccc6[nH]c(Br)c(c56)C[C@H]4N(C)C3)(C(C)C)C(=O)N12 (stereo partly drawn) | -27% | / | ? | 1% | -3%
COc1cc(CC2C(=O)N(C)C(=O)N(C)C2=O)ccc1OCc1ccccc1 | -11% | ? | 3% | ? | -1%
COc1ccc(O)c(CN2CCCC(C(=O)c3sccc3C)C2)c1 (stereo not drawn) | / | / | -27%[46 µM] | 13µM* | -8%
CC(O)C(C)OC(=O)[C@@H]1C[C@@H]2c3cccc4c3c(cn4C(C)C)C[C@H]2N(C)C1 (stereo partly drawn) | -16% | / | -22% | 1.8µM*! | -3%
O=C(O)c1ccc2c(c1)C1C(Cl)C(Sc3ccccc3[N+](=O)[O-])CC1C(c1cccc([N+](=O)[O-])c1)N2 (stereo not drawn) | / | / | / | ? | 2%
O=C(O)C(Cl)Br (stereo not drawn) | -9% | / | / | ? | /
N#CSCC(=O)N1c2ccccc2CCc2ccccc21 | 18µM* | ? | ? | 0.79µM* | 2%
C=CCN1C(=O)NC(=O)/C(=C/c2ccc(N(C)C)c(Br)c2)C1=O | / | / | ? | 13µM* | -3%
CN1CCCC2(CCN(C(=O)c3ccco3)CC2)C1 | -2% | / | / | 0% | 0%
COc1cc(/C=C2\C(=O)NC(=O)N(CCc3ccc(F)cc3)C2=O)ccc1O | 13µM* | 22 | 0% | 13µM* | 1%
CC/C(=N\N1CCCCCC1)c1c(O)n(-c2ccccc2C)c(=O)[nH]c1=O | -8% | -95* | ? | -15% | 4%
COc1cc(CC(=O)OCC2=C[C@H]3[C@@H]4C(C)(C)[C@]4(OC(C)=O)[C@H](OC(=O)Cc4ccccc4)[C@@H](C)[C@]3(O)[C@@H]3C=C(C)C(=O)[C@@]3(O)C2)ccc1O | -18% | / | / | 8% | 2%[39.9 µM]
CCOC(=O)c1ccc(NC(=O)C2C3C=CC(O3)C2C(=O)O)cc1 (stereo not drawn) | -9% | -91* | 27% | 10µM* | 11%
CCOC(=O)CN1C(=O)C2(C(C#N)=C(N)Oc3ccccc32)C(C(=O)OC)=C1C (stereo not drawn) | -3% | ? | 4% | 7.9µM* | 12%
CCN1CCN(Cc2cc(C(C)(C)C)c(O)c(C(C)(C)C)c2)CC1 | 3% | -11 | 4% | 28µM* | -1%
O=P1(Nc2cccnc2)COc2ccccc2OC1 | 7.1µM* | -7 | 0% | -5% | -3%
O=CN1CCCCC1C1CC[C@H]2CCCCN2C1 (stereo partly drawn) | -2% | / | / | 6% | -4%
Cc1ccc([N+](=O)[O-])cc1C | -8% | / | / | ? | /
Cc1cc(C=O)c(C)n1C1CCCCC1 | -7% | -9 | -2% | 22µM* | 1%
c1ccc(C2CO2)cc1 (stereo not drawn) | -8% | / | / | 6% | /
CCOc1cc(C=C2C(=O)NC(=O)NC2=O)cc([N+](=O)[O-])c1O | / | / | / | 28µM* | -7%
Cc1nn(C)c(C)c1-c1cccc2c1CCC(N(C)C)C2 (stereo not drawn) | ? | / | / | -15% | -4%[39.9 µM]
COc1ccc(NC(=O)c2cc([N+](=O)[O-])ccc2N2CCNCC2)cc1 | / | / | -3%[46 µM] | 8.9µM* | -1%
CN1C2CCC1/C(=C/c1ccccn1)C(=O)/C2=C\c1ccccn1 | -10% | -109* | ? | -2% | 0%
COc1ccc(CCNCc2ccccc2F)cc1OC | -6% | ? | -15% | -3% | 0%
SMILES | HPGD block | PNC assembly inh | Lamin A splicing | ALDH1A1 inh | Luc counter
N#CCBr | -9% | / | / | -9% | /
COc1cccc(C(C#N)N2CCCCC2)c1O (stereo not drawn) | 2.2µM* | -13 | 18% | 8% | -4%
CCN(CC)C(=O)c1ccc(N2C(=O)C3CC=C(Cl)CC3C2=O)cc1 (stereo not drawn) | 13µM* | -86* | 6% | -6% | 3%
N#CC1(c2ccccc2)CCN(C2CC(=O)N(c3ccc(F)cc3)C2=O)CC1 (stereo not drawn) | / | / | / | 32µM* | -2%
COC(=O)[C@H]1C(=O)[C@H](C(=O)OC)[C@@H]2CC[C@H]1N2C | 3% | / | / | 0%[13.5 µM] | -4%[7.66 µM]
CCOc1ccccc1OCCCCN1CCCC1 | -8% | 30 | -2% | 22µM* | -1%

Bioassay records deposited in PubChem by National Center for Advancing Translational Sciences (NCATS).
